Source: PubChem
DT40 TDP1 CPT – qHTS for Inhibitors of human tyrosyl-DNA phosphodiesterase 1 (TDP1): qHTS in cells in presence of CPT | 420,000 compounds, 12% hits | chicken DT40 Tdp1-/-;hTDP1 cells + 20 nM CPT, ATP luminescence, 48 h | Potency, µM (doses to about 46.2 µM), for inactives: at the top dose activity change, negative = growth inhibition, usual class: inhibitors | AID 686979, 2013; note: potency is the fitted concentration of half-maximal effect; nearly all actives have a fitted effect of over 55% in size
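Chicken DT40 Tdp1-/- cells stably complemented with human TDP1 were seeded at 400 cells/well in medium containing 20 nM camptothecin, exposed to pin-transferred compounds, and grown at 37 °C for at least 48 hr. Viability was read as ATP luminescence.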
IL-1B inflam inh – qHTS for Inhibitors of Inflammasome Signaling: IL-1-beta AlphaLISA Primary Screen; 360,000 compounds, 4.7% hits; THP-1 LPS/ATP IL-1B secretion, AlphaLISA, 16 h; hits give low values; activity change, % at 57.5 µM; in the data active = activity change below about -50%; inconclusive = mostly about -30% to -49%
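THP-1 cells pretreated 1 hr with compounds (up to 57.5 uM final), then stimulated with LPS (250 ng/mL final) plus ATP (1.25 mM final); secreted IL-1B measured by AlphaLISA after 16 hr, decreased signal indicating inhibition.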
RORgamma inh – qHTS for inhibitors of ROR gamma transcriptional activity; Nuclear receptor ROR-gamma (Mus musculus), P51450; Drosophila S2 Gal4-RORgamma UAS-luciferase reporter, 20 h; Potency, µM (series often up to 53.6 µM), without a hit: top-dose activity change, negative = inhibition, actives largely listed as inhibitors; 310,000 compounds, 5.4% hits; AID 2551, 2010; note: potency is the fitted concentration of half-maximal effect; nearly all actives have a fitted effect of over 60% in size
Target sequence (P51450 whole entry, looked up, the tested form may be a part): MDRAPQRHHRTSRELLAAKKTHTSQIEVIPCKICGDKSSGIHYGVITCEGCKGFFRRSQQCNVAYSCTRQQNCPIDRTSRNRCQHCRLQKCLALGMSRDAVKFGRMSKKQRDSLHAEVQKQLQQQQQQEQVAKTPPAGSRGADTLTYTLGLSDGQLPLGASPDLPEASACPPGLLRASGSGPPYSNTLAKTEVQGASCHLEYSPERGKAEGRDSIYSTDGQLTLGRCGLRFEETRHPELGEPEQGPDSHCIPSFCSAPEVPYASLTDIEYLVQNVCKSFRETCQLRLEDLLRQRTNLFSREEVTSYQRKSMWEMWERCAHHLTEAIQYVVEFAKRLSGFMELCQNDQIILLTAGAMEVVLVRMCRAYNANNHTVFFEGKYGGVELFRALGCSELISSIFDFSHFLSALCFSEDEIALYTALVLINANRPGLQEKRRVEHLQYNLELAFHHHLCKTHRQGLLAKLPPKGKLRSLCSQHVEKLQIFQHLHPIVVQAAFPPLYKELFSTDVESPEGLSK
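Schneider cells (Drosophila), stable Gal4 DBD–ROR gamma + UAS-luc; 1 hr cmpd preincubation; Cu2+ induction 700 uM final; 20 hr ambient; luminescence.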
TDP1 cell noCPT – qHTS for Inhibitors of human tyrosyl-DNA phosphodiesterase 1 (TDP1): qHTS in cells in absence of CPT | AID 686978, 2013 | DT40 Tdp1-/- hTDP1 cells, no CPT, ATP luminescence, 48 h | Potency, µM (titrated, usually from 46.2 µM), without a hit: at the highest dose activity change, negative = growth inhibition, actives largely listed as inhibitors | 420,000 compounds, 15% hits; note: potency is the fitted concentration of half-maximal effect; nearly all actives have a fitted effect of over 55% in size
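Chicken DT40 Tdp1-/- cells stably complemented with human TDP1 were seeded at 400 cells/well with DMSO in place of 20 nM camptothecin. After compound pinning, cells grew at least 48 hr at 37 °C; viability read by CellTiter-Glo luminescence.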
ELG1 repair inh – qHTS screen for small molecules that inhibit ELG1-dependent DNA repair in human embryonic kidney (HEK293T) cells expressing luciferase-tagged ELG1. HEK293T ELG1-luciferase reporter, luminescence, 16 h; DNA damage induced by 5-fluorouridine. 330,000 compounds, 2.3% hits. AID 504467, 2011. Potency, µM (series often up to 46.1 µM), inactives show top-dose activity change, negative = inhibition, actives largely listed as inhibitors; note: potency is the fitted concentration of half-maximal effect; nearly all actives have a fitted effect of over 55% in size
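Quantitative HTS, concentration-response format. 2,000 cells/well co-treated with 5-fluorouridine and compound, 16 hr in 5% CO2 at 37 °C; ONE-Glo luminescence read after 30 min.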
Gal4-VP16 FLuc – VP16 counterscreen qHTS for inhibitors of ROR gamma transcriptional activity. Potency, µM (highest dose often 53.6 µM), for the others: at the top dose activity, negative = inhibition, hits mostly inhibitors. 310,000 compounds, 3.5% hits. AID 2546, 2010. Drosophila S2 Gal4-VP16 UAS-luciferase, luminescence, 20 h;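 note: Gal4-VP16 expression switched on by copper sulfate through the metallothionein promoter; potency is the fitted concentration of half-maximal effect; nearly all actives have a fitted effect of over 50% in size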
* = called active by the depositor; ? = inconclusive; nt = no result given; ! = not active in a repeat; [ ] = another dose, or the depositor's remark. Hits are enriched below; roughly 21% of the tested compounds scored in any of these assays. Unless noted, calls come from the whole dose curve; as a rule, active = well fitted curve in the direction sought with a large enough effect; inconclusive = small, poorly fitted or top-dose-only effect, or another doubt; inactive = no such curve, though single readings can be large; an effect the other way counts as inactive or inconclusive. % is set by controls: 0 for no effect and ±100 for the full control effect.

SMILES	DT40 TDP1 CPT	IL-1B inflam inh	RORgamma inh	TDP1 cell noCPT	ELG1 repair inh	Gal4-VP16 FLuc
S=C(NCCc1ccccn1)Nc1ccc(Cl)c(Cl)c1	?	-19.4	5.62µM*	?	7.6%	7.08µM*
Cc1ncoc1C(=O)N1CCCC(CCC(=O)NCc2ccccc2F)C1 (configuration not stated)	?	12.1	3.5%	20.6µM*	-1.3%	-4.4%
Cn1c(=O)c2c(nc(NCCc3ccccc3)n2CC(=O)NCCc2ccccc2)n(C)c1=O	-1.6%	-6.3	18.7%	5.1%	-11.8%	9.5%
O=C(/C=C/c1ccccc1)c1ccccc1	14.6µM*	?	-43.6%	-69.4%	?	-7.0%
N#CC(C#N)=c1ccc2c(c1)N1C3=C(CCCC3)CC3CCCCC31N=2 (configuration not stated)	?	-116.7*	-10.5%	?	-10.8%	0.0%
O=C1C(C=NCCCN2CCCC2=O)=C(O)c2ccccc21	4.5%	-6.7	-25.1%	1.2%	?	-21.2%
CCOC(=O)c1ccc(-c2c(-c3ccccc3OC)sc3cc4c(cc23)OCO4)cc1F	?	56.3	nt	?	?	nt
CCCCCn1c(=NC(=O)c2ccco2)c(C(=O)OCC)cc2c(=O)n3ccccc3nc21	16.4µM*	-74.1*!	-6.7%	14.6µM*	?	-11.6%
CC(=O)c1cc(-c2ccccc2)n(CCC(=O)NC2CCCC2)c1C	22.1%	0.0	-19.0%	23.4%	10.6%	11.3%
C=CCOc1ccc(/C=N/NC(=O)CN2CCOCC2)cc1OCC	-1.6%	8.5	16.7%	?	7.2%	-15.0%
COc1cc(C(O)c2nc(-c3cccc(C(F)(F)F)c3)cs2)ccc1F (configuration not stated)	16.4µM*	?	nt	?	nt	nt
CCc1ccc(-c2cn3c(n2)sc2cc(C(=O)NCCCc4ccccc4)ccc23)cc1	-22.3%	nt	nt	-2.2%	nt	nt
CCOc1ccc(-n2c(C)cc(/C=N/Nc3nc(C)cc(=O)[nH]3)c2C)cc1	16.4µM*	-3.2	-35.4%	11.6µM*	?	7.4%
CCN(CC)CCN(Cc1cc2ccc(C)cc2[nH]c1=O)C(=O)NC1CCCCC1	-4.7%	?	1.8%	-9.3%	?	9.4%
Cc1cc(N2CCOCC2)nc2ccc(NC(=O)CCC(=O)N3CCN(c4ccc(F)cc4)CC3)cc12	9.2µM*	15.8	19.3%	8.2µM*	?	-17.6%
COc1ccc2cc(CNCc3ccccc3Cl)c(N3CCCC(CO)C3)nc2c1 (configuration not stated)	24.6%[9.04 µM]	nt	nt	?	nt	nt
CCc1ccc(C(=O)c2cn(CC(=O)Nc3ccc4c(c3)OCCO4)c3ccc(CC)cc3c2=O)cc1	-0.2%	nt	nt	7.5%	nt	nt
Cc1oc(-c2cccc(NC(=O)C3CCCN(C)C3)c2)nc1CNC(=O)c1coc2c1C(=O)CCC2 (configuration not stated)	4.0%[9.04 µM]	nt	nt	16.4µM*	nt	nt
COCC(=O)Nc1ccc(OCc2ccccc2)cc1	-16.9%	4.3	-3.8%	-18.3%	?	-11.2%
CC(=O)N(C)c1ccc(C=C2C=Cc3ccccc32)cc1	9.2µM*	-78.4*	nt	9.2µM*	nt	nt
CN(C)c1ccc(CNc2ccc3c(c2)ncn3C)cc1	14.6µM*	-58.6*	0.1%	23.1µM*	?	-4.0%
O=C(NCCc1ccccc1)C1CCN(Cc2cc3ccccc3n2Cc2ccccc2)CC1	?	nt	nt	20.6µM*	nt	nt
CCOc1ccc(C(=O)Nc2ccc(NC(=S)NC(=O)CC)cc2)cc1Cl	15.5%	7.4	?	-5.7%	-1.0%	-22.2%
COc1ccc(/C=N/NC(=O)CCn2nc(C)cc2C)cc1	13.5%	19.9	30.1%	-13.0%	?	-20.1%
Cc1ccc(S(=O)(=O)NC(=O)COc2ccc([N+](=O)[O-])cc2)cc1	-3.5%	14.2	-22.0%	6.0%	16.1%	-0.1%
SMILES	DT40 TDP1 CPT	IL-1B inflam inh	RORgamma inh	TDP1 cell noCPT	ELG1 repair inh	Gal4-VP16 FLuc
Nc1nc(SCC(=O)Nc2cccc(Oc3ccccc3)c2)n[nH]1	-13.3%	-21.4	?	?	24.0%	-6.1%
COC(=O)CNc1cccc(C(F)(F)F)c1	10.3%	8.7	-2.7%	-11.2%	1.4%	-0.5%
CCc1ccc(-c2[nH]nc3nc(-c4ccc(OC)cc4)cc(C(=O)NCCCOC)c23)cc1	-0.5%	nt	nt	-6.2%	nt	nt
CC1Cc2ccccc2N1C(=O)c1ccc2c(c1)OCO2 (configuration not stated)	?	-63.8*	nt	-8.5%	nt	nt
Cc1ccc(NC(=O)/C=C/c2ccc(S(=O)(=O)N3CCOCC3)cc2)cc1S(=O)(=O)N(C)C	?	-5.2	nt	14.6µM*	nt	nt
COc1ccc(NC(=O)/C=C\C(=O)N(c2ccc(C(C)C)cc2)C(C(=O)NCc2ccco2)c2ccc(F)cc2)cc1 (configuration not stated)	18.4µM*	nt	nt	?	nt	nt
COc1ccc(Cn2ccnc2SCC(=O)Nc2ccc(C)cc2C)cc1	-15.3%	nt	nt	-21.4%	nt	nt
COc1ccc(N2CCN(C(=O)CN(c3cccc(OC)c3)S(=O)(=O)c3ccccc3)CC2)cc1	20.6µM*	-12.5	?	14.6µM*	-15.3%	28.1%
CCN(C(=O)CSc1nc2cc(C(=O)O)ccc2c(=O)n1-c1ccccc1F)C1CCS(=O)(=O)C1 (configuration not stated)	-13.1%	5.9	nt	5.7%	nt	nt
Cc1ccc(Cl)cc1N1CCN(C(=O)Cc2cn(C)c3ccccc23)CC1	?	-29.7	2.9%	?	?	-17.7%
CC(C)[C@H](NC(=O)C1CCN(S(=O)(=O)c2ccccc2)CC1)C(=O)NCc1ccncc1	-4.5%	0.8	-3.2%	18.1%	6.9%	-1.3%
CCCOc1ccccc1C(=O)N(Cc1ccco1)C1CCS(=O)(=O)C1 (configuration not stated)	?	15.8	5.7%	18.4µM*	-0.6%	1.0%
Cc1ccc(C)c(N2CCN(CCCNC(=O)Cn3c(-c4cccs4)cc4ccccc43)CC2)c1	5.17µM*	nt	nt	2.91µM*	nt	nt
COc1ccc(CNC(=O)CCc2c(C)nc3c(c2C)c(=O)n(C)c(=O)n3C)cc1	-4.3%	nt	nt	-12.1%	nt	nt
CCOc1ccc(C(=O)Nc2ccc(-c3nc4ccccc4[nH]3)cc2)cc1[N+](=O)[O-]	20.6µM*	2.4	-23.2%	18.4µM*	?	?
COc1ccc(-n2c(=S)[nH]c3ncccc3c2=O)cc1	14.7%	-0.1	?	2.2%	?	-2.0%
